This is a sample that favours compounds with a hit; in the whole collection about 0.83% have one here.
Calb biofilm kill = clotrimazole potentiators killing Candida biofilms, primary screen, with clotrimazole, Alamar Blue. hit rate 0.14% among 85,000. C. albicans biofilm + clotrimazole. inhibition, % at 6 µM;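 active = inhibition above 20%; inactive = inhibition below 20%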;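 note: preformed 24 hr biofilms exposed to compound for 48 hr; 0% = biofilm without compound and 100% = blank killed by clotrimazole plus chlorhexidine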
MRP-1 activ = H69AR viability gain despite doxorubicin, primary screen, MRP-1 activator project, H69AR cells, CellTiter-Glo; viability rescue; viability increase, % at 10 µM; hit rate 0.61% among 140,000;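 active = viability gain under doxorubicin at or above a set limit, the compound median plus 3 SD, cut at about 4.7% in these data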;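 note: MRP-1 overexpressing cells given doxorubicin 25 µM after compound pretreatment; 18-22 h compound pretreatment then 72 h with doxorubicin before readout; 0% = doxorubicin-only wells and 100% = vehicle-treated cells without doxorubicin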
MRP resist rev = reversal of MRP1-mediated doxorubicin resistance, primary screen, H69AR cells, doxorubicin co-treatment | H69AR cells + 2 uM doxorubicin, CellTiter-Glo, 72 h | hit rate 0.04% among 85,000 | differential viability (reversal), % at 10 µM | AID 602, 2007;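 active = viability drop by adding the cancer drug above about 55%, with treated viability meeting a 40% cutoff, limit read from the data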;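 note: viability without doxorubicin minus viability with 2 µM doxorubicin for each compound; larger differential means the compound sensitizes cells more to doxorubicin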
Smad3 FoxH1 inh = Smad3/FoxH1 peptide binding inhibitors, primary screen, biochemical, TR-FRET. hit rate 0.29% among 88,000. TR-FRET Smad3/Dy647-FoxH1 peptide binding, europium anti-His. inhibition, % at 25 µM. Mothers against decapentaplegic homolog 3 (Homo sapiens), P84022;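 active = compounds that reduce the energy-transfer binding signal between the protein and its labelled peptide by more than half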;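 note: 0% = Smad3 plus labelled peptide maximal FRET and 100% = peptide-only background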
Target sequence (P84022 whole entry, looked up): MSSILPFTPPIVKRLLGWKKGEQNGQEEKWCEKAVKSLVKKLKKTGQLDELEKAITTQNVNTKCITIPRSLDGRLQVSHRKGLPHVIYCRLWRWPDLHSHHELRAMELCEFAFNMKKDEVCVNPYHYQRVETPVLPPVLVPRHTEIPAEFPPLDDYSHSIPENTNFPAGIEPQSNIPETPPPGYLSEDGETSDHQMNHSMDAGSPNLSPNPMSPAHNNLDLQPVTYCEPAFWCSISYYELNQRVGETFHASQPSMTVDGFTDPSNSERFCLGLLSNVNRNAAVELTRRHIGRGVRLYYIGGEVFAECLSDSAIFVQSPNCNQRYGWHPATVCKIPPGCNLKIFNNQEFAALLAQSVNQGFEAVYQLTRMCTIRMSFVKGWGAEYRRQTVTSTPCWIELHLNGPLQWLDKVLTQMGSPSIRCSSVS
Starred values were filed as active, the others as inactive; [ ] = dose if it differs, or a comment.

`CN(C(=O)c1ccncc1)c1nnc(-c2ccccn2)s1` gave Calb biofilm kill -3, MRP-1 activ 1, MRP resist rev 9 and Smad3 FoxH1 inh -9.
For CCCCCCCCCC[n+]1cccc(C(=O)N(CC)CC)c1 the results were MRP-1 activ -2.
For Nc1nc2c(ncn2[C@@H]2C=C[C@@H](CO)C2)c(=O)[nH]1 the results were Smad3 FoxH1 inh -8.
For S=C(N/N=C/c1ccc(Cl)cc1)N1CCOCC1 the results were MRP-1 activ 5.7*.
CCOC(=S)SCC(=O)O was read as Smad3 FoxH1 inh -5.
Screening CC1CC(C)CN(S(=O)(=O)c2ccc(F)c(C(=O)Nc3ccc(Cl)cc3F)c2)C1 (stereo not drawn) returned Calb biofilm kill 46*, MRP-1 activ 0, MRP resist rev -7 and Smad3 FoxH1 inh -5.
`C/C(N[O-])=C(\C)[N+]([O-])=[Cu].C/C(N[O-])=C(\C)[N+]([O-])=[Cu].CC(=N\[O-])/C(C)=N/[O-].CC(=N\[O-])/C(C)=N/[O-]` gave Smad3 FoxH1 inh 49.
Screening COc1ccc2c(c1)CCc1sc(NC(=O)c3ccco3)nc1-2 returned Calb biofilm kill -1, MRP-1 activ 0, MRP resist rev -8 and Smad3 FoxH1 inh 4.
O=C(O)CSC1=NCCN1 was read as Calb biofilm kill 10, MRP resist rev -5 and Smad3 FoxH1 inh 11.
Screening O=C1c2ccccc2C(=O)c2c1ccc(N1C(=O)c3ccccc3C1=O)c2-c1c(N2C(=O)c3ccccc3C2=O)ccc2c1C(=O)c1ccccc1C2=O returned Smad3 FoxH1 inh 37.
`CN1C(=O)CS(=O)c2ccc(C(=O)NCCC3=CCCCC3)cc21` (stereo not drawn) gave Calb biofilm kill 21*, MRP-1 activ 1, MRP resist rev 10 and Smad3 FoxH1 inh 6.
`O=C(CSc1nc2ccccc2n1-c1ccccc1)Nc1ncc(Cl)cc1Cl` gave MRP-1 activ 3.
CCSc1nc2ccc(OC)cc2cc1C#N was read as Calb biofilm kill 7, MRP-1 activ -3, MRP resist rev 15 and Smad3 FoxH1 inh -2.
Screening CC(C)(C)c1ccc(OCC(O)CSc2ncn[nH]2)cc1 (stereo not drawn) returned Calb biofilm kill 7, MRP-1 activ 6.8*, MRP resist rev 4 and Smad3 FoxH1 inh 13.
Cc1cccc(N(CC(=O)Nc2ccc(F)cc2)S(C)(=O)=O)c1 was read as Calb biofilm kill 55*, MRP-1 activ 0, MRP resist rev 4 and Smad3 FoxH1 inh 9.
COc1ccc(/C=C2/N=C(SC3CCOC3=O)N(c3cccc(OC)c3)C2=O)cc1 (stereo not drawn) was read as MRP-1 activ 5.2*.
For COc1ccc(N2C(S)=C(C#N)C(=O)NC2c2ccco2)cc1 (stereo not drawn) the results were MRP-1 activ 16*.
`OCCN=C1CCCc2c1[nH]c1ccc(Br)cc21` gave MRP-1 activ 5.2*.
O=C1c2ccccc2C(=O)c2c(Nc3ccc4c5c(cccc35)C(=O)c3ccccc3-4)cccc21 was read as Smad3 FoxH1 inh 83*.
`COc1ccc(-c2nc(N)c3ncn([C@H]4O[C@H](CO)[C@@H](O)[C@@H]4O)c3n2)cc1` gave Smad3 FoxH1 inh 6.
Screening Cc1cc(C)cc(-n2c(C)cc(/C=C3\C(=N)N4N=C(CC(C)C)SC4=NC3=O)c2C)c1 returned MRP-1 activ 4.7*.
COc1ccc(S(=O)(=O)Cc2ccc(C(=O)N3CCN(C4CCCCC4)CC3)o2)cc1 was read as Calb biofilm kill 5, MRP-1 activ -3, MRP resist rev 4 and Smad3 FoxH1 inh 4.
`CCCCCCC1CCC(C(=O)NC(CCSC)C(=O)NC(C(=O)OC)C(C)C)CC1` (stereo not drawn) gave Calb biofilm kill 37*, MRP-1 activ -4, MRP resist rev 11 and Smad3 FoxH1 inh -5.
Screening O=C(c1ccccn1)N1N=C2/C(=C/c3ccccc3)CCCC2C1c1ccccc1 (stereo not drawn) returned MRP-1 activ -2.
`CC[C@@H]1CC(=O)N(SC[C@H](N)C(=O)O)C1=O` gave Smad3 FoxH1 inh 3.
For c1ccc(-n2ncc3c(NCC4CCCO4)ncnc32)cc1 (stereo not drawn) the results were Calb biofilm kill 7, MRP-1 activ -1, MRP resist rev -23 and Smad3 FoxH1 inh 4.
For COCc1cc(C)nc(OCC(=O)N/N=C/c2ccc(-c3cc([N+](=O)[O-])ccc3C)o2)c1C#N the results were MRP-1 activ 4.7*.
`O=C(NCc1cccs1)O[C@H]1C[C@H]2CC[C@@H]1C2` gave Smad3 FoxH1 inh 3.
COc1ccc(C2CC(c3cccc(Cl)c3)n3nc(N)nc3N2)cc1 (stereo not drawn) was read as Calb biofilm kill 8, MRP-1 activ 0, MRP resist rev 23 and Smad3 FoxH1 inh 15.
For Cc1cc(=O)[nH]c2cc3oc4ccccc4c3cc12 the results were Smad3 FoxH1 inh -13.
Cc1cc(=Nc2ccc3c(c2)c(N)cc(C)[n+]3C)nc(N)n1C was read as Smad3 FoxH1 inh -1.
For CCOC(=O)c1cc(-c2ccccc2)sc1NC(=O)C(C)Sc1nnc(N)s1 (stereo not drawn) the results were MRP-1 activ 11*.
`CCCn1c(CN(Cc2ccccc2)Cc2ccccc2)nc2c1c(=O)n(C)c(=O)n2C` gave Calb biofilm kill 25*, MRP-1 activ 3, MRP resist rev 4 and Smad3 FoxH1 inh -2.
For Cn1c(=O)c2c(nc(Cc3ccccc3)n2CC(=O)O)n(C)c1=O the results were Smad3 FoxH1 inh -9.
CC1CCC2(CC1)NC(=S)N(c1ccccc1)N2 (stereo not drawn) was read as Calb biofilm kill 83*, MRP-1 activ -1, MRP resist rev 1 and Smad3 FoxH1 inh -9.
Cc1nnc(NC(=O)c2ccccc2F)s1 was read as Calb biofilm kill 10, MRP-1 activ 2, MRP resist rev 21 and Smad3 FoxH1 inh 4.
`O=C(Nc1ccc(O)cc1)C1CCCO1` (stereo not drawn) gave Calb biofilm kill 5, MRP-1 activ 28*, MRP resist rev 7 and Smad3 FoxH1 inh 9.
CC(/C=C1\SC(=S)N(NC(=O)c2ccc(O)cc2)C1=O)=C\c1ccccc1 was read as MRP-1 activ 7.9*.
O=C(CCN1C(=O)/C(=C/C=C/c2ccccc2)SC1=S)Nc1cccnc1 was read as MRP-1 activ 0.
`CN(C(=O)c1ccno1)c1nnc(-c2ccccn2)s1` gave Calb biofilm kill 20*, MRP-1 activ -1, MRP resist rev 2 and Smad3 FoxH1 inh -4.
`COc1ccccc1N1CCN(C(=O)c2ccc3nc(-c4ccco4)c(-c4ccco4)nc3c2)CC1` gave Calb biofilm kill 10, MRP-1 activ -1, MRP resist rev 22 and Smad3 FoxH1 inh 11.
Screening Cc1cc(/C=C2\NC(=O)N(Cc3ccc(Cl)cc3)C2=O)c(C)n1C returned MRP-1 activ 6.2*.
For CC(=O)c1ccc(N2CCN(c3ccc(C(F)(F)F)cn3)CC2)cc1 the results were MRP-1 activ 7.8*.
Screening Cc1noc(C)c1S(=O)(=O)N1CCCC(C(=O)N2CCN(C3CCCCC3)CC2)C1 (stereo not drawn) returned Calb biofilm kill 6, MRP-1 activ -1, MRP resist rev 2 and Smad3 FoxH1 inh 8.
Screening CCOC(=O)c1c(C)oc2c1c(C(c1cccnc1)N1CCCCC1)c(O)c1ccccc12 (stereo not drawn) returned Calb biofilm kill -1, MRP-1 activ -6, MRP resist rev 0 and Smad3 FoxH1 inh 74*.
`COc1cc(/C=N/N=C(/N)c2nonc2N)cc(Br)c1OCc1ccccc1C` gave Calb biofilm kill 0, MRP-1 activ 0, MRP resist rev 8 and Smad3 FoxH1 inh 3.
For CC(c1ccccc1)C1CC(=O)N(C2CCCCC2)C1=O (stereo not drawn) the results were Calb biofilm kill 1, MRP-1 activ 0, MRP resist rev 6 and Smad3 FoxH1 inh 54*.

Assay outcomes deposited in PubChem by several laboratories.
